Assay results as given in PubChem BioAssay AID488837 (National Center for Advancing Translational Sciences (NCATS), 2010).
Hit rate of the full screen: of about 330,000 compounds, about 20 (0.006%) were called active. Roughly 1% stayed inconclusive and do not appear here. Calls come from the whole dose curve; as a rule, active = well fitted inhibition curve with a large enough effect; inconclusive = small, poorly fitted or top-dose-only effect, or effect the other way; inactive = flat fitted curve, though single readings scatter. For the sample, actives were picked, then their nearest neighbours and some compounds at random.

What follows are molecules tested against Protein phosphatase EYA2 (Homo sapiens) (UniProt O00167) (assay: qHTS Assay for Inhibitors of the Phosphatase Activity of Eya2). Details: recombinant Eya2, OMFP fluorescence dephosphorylation (OMFP is methylfluorescein phosphate); series mostly up to 76.9 µM; activity, negative = inhibition: at the top concentration.
Chain of Protein phosphatase EYA2 (Homo sapiens) (O00167 whole entry, looked up, the tested form may be a part): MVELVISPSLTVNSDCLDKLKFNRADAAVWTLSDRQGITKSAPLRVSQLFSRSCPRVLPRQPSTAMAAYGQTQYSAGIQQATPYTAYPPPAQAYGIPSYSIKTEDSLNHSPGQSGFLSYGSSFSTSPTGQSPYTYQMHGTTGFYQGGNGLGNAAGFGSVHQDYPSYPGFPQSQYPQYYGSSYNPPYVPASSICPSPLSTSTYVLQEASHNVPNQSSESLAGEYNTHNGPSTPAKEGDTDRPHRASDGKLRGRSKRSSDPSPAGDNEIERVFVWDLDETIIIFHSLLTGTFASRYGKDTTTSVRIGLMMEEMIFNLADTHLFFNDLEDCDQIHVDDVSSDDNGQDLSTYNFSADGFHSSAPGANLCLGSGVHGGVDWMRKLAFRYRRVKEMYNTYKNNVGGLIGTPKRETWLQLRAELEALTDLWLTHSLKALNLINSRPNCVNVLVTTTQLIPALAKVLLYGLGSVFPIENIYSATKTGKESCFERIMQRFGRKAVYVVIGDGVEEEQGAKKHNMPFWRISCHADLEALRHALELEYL
Source text: The Eya family of proteins are essential co-activators of the Six1 transcription factor. Six1 is a developmental gene that is abnormally re-expressed in a large percentage of breast cancers. This over-expression plays a causal role in the initiation and metastatic development of breast cancers. The Eya family of proteins was also found to contain a unique HAD phosphatase domain with protein tyrosine phosphatase activity which can potentially play a role in Six1-mediated breast tumorigenesis. […] We have developed and optimized a 1536 well fluorescence-based HTS assay targeting the phosphatase activity of Eya2. Inhibitors found against Eya2 could serve as potential therapeutic tools to inhibit Six1-mediated breast tumorigenesis and to increase the efficiency of radiation and certain chemo therapy. These inhibitors could also be used as chemical probes to study the function of Eya2's phosphatase activity and its role in Six1-mediated breast tumorigenesis.
The Eya2 enzyme was kindly provided by the laboratory of Dr. Rui Zhao. The 3-O-methyl-fluorescein phosphate (OMFP) substrate and all buffer reagents were purchased from Sigma Aldrich. qHTS Assay Setup: 1. Buffer- 50 mM HEPES pH 7.5, 50 mM NaCl, 5 uM MgCl2, 0.05% BSA, 1 mM DTT. 2. OMFP Stock- 10 mM solution prepared in 100% DMSO and stored in single use aliquots at -20C. Assay Procedure- 1. Dispense 1.5 ul per well of Eya2 at 0.2 uM in black medium binding 1536 well Greiner plate 2. Transfer 23 nl of compound and control compound (EGTA) to plate 3. Incubate at ambient for 10 minutes 4. Dispense 1.5 ul per well of OMFP at 50 uM 5. Incubate at ambient for 10 minutes 6. Read on ViewLux using Excitation = 485 nm, Emission = 525 nm
% is set by controls: 0 for no effect and ±100 for the full control effect.

activity, negative = inhibition, inactive:
COc1ccc(C2OC(=O)CC2C(=O)NC(C)C)cc1 (stereo unspecified) -10.7%
O=C(NCc1ccco1)C1CCCN1S(=O)(=O)c1ccccc1C(F)(F)F (stereo unspecified) 5.37%
Cc1ccc(CCn2c3c(c4ccccc42)CN(C)CC3)cn1 -5%
O=C(CNC(=O)OCc1ccccc1)Oc1cc2oc(=O)cc(-c3ccccc3)c2cc1Cl -1.8%
O=C(O)c1cscn1 17.9%
CCN(CC)c1ccc(S(=O)(=O)N2CCOCC2)cc1NC(=O)CSc1cccc[n+]1[O-] -1.83%
CCCCOC(=O)Nc1nccs1 1.29%
CC(C)CN(C(=O)CN1CCN(S(=O)(=O)c2ccccc2)CC1)c1c(N)n(CC(C)C)c(=O)[nH]c1=O 2.96%
Cc1ccc(S(=O)(=O)N(CC(=O)N/N=C/c2ccc(F)cc2)c2cccc3cccnc23)cc1 12.1%
O=S1(=O)CCC(NC(=S)SCc2ccccc2Br)C1 (stereo unspecified) -11.2%
Cc1cccc(Nc2nnc(SCC(=O)c3c(N)n(C4CC4)c(=O)[nH]c3=O)s2)c1C 4.01%
CN(c1ccc(OCC(=O)OCC(=O)Nc2cccc([N+](=O)[O-])c2)cc1)S(=O)(=O)c1ccc(F)cc1 -16%
CCCCCCCNc1nc(Cl)nc(NCCO)n1 1.64%
O=C(Cc1ccccc1Cl)N1CCN(c2ccccn2)CC1 -2.3%
COc1cccc2cc(-c3cc(=O)oc4cc(C)c(O)cc34)oc12 12.5%
CCOc1cc(/C=C2/N=C(c3ccc(C(C)(C)C)cc3)OC2=O)cc(Cl)c1OS(C)(=O)=O 6.4%
CCCN1Cc2cccc(C(=O)Nc3ccc(S(=O)(=O)N4CCCCCC4)cc3)c2C1=O 14.1%
CN(Cc1nc2ccc(F)cc2[nH]1)Cc1nc(CC2CC2)no1 0.753%
COc1ccc(C(=O)N(CCN2CCOCC2)CC(=O)NC2CCCC2)cc1OC 12.7%
Cc1csc(=O)n1CC(=O)OCC(=O)N(CC(C)C)c1c(N)n(Cc2ccccc2)c(=O)[nH]c1=O -0.534%
N#C/C(=C\N1CCOCC1)S(=O)(=O)c1ccc(Cl)cc1 1.29%
COc1ccc(OC)c2c1sc(=NC(=O)CN1C(=O)CCC1=O)n2C -8.43%
O=C(NCc1ccccc1Cl)C(=O)NCC1CCCN1S(=O)(=O)c1cccs1 (stereo unspecified) 1.47%
C=CCC1(CC=C)CCCN1C(=O)c1cc(COc2ccc(-n3cncn3)cc2)on1 -4.12%
CC1CC(C)CN(CCCNC(=O)Cn2ncc3c([nH]c4ccccc43)c2=O)C1 (stereo unspecified) 9.07%
CCN(CC)Cc1c(C(=O)N/N=C/c2cccc(OCc3ccc(F)cc3)c2)nnn1-c1nonc1N -9.2%
CN(C)CCOc1cccc(Br)c1 -8.41%
CC(=O)NCCC(=O)Nc1cc(S(=O)(=O)N2CCCCC2)ccc1Oc1cccc(C)c1 -5.51%
CCn1cc(CN2CCC(n3nccc3NC(=O)CCCc3ccccc3)CC2)c(C)n1 4.01%
O=C(CN1CCN(S(=O)(=O)c2ccc3ccccc3c2)CC1)NC(=O)NC1CCCCC1 -19.3%
CCOc1ccc(CCNC(=O)CN2C(=O)NC3(CCc4ccccc43)C2=O)cc1OCC (stereo unspecified) 14%
CCOc1ccc(C(=O)CCC(=O)Nc2ccncc2)cc1 16.6%
Cc1ccc(CNC(=O)CCS(=O)(=O)c2ccc3c(c2)CC(C)N3C(=O)C2CC2)o1 (stereo unspecified) 1.79%
Cc1ccc(O)c(-c2cc(C(=O)Nc3c(C)n(C)n(-c4ccccc4)c3=O)[nH]n2)c1 -3.31%
CN(C)S(=O)(=O)c1ccc(C(=O)NCCN=C2NS(=O)(=O)c3ccccc32)cc1 -23.4%
CC(C)=CCN1CCN(Cc2ccc(Oc3ncccn3)cc2)CC1CCO (stereo unspecified) 1.39%
CCNc1nc(Oc2ccc(C(=O)OC)cc2)nc(N2CCOCC2)n1 11%
CC1=CCC2C(=O)N(c3cccc(C(=O)NC(C)c4ccccc4)c3)C(=O)C2C1 (stereo unspecified) 5.67%
Cc1cccc(C)c1NC(=S)N1CCCCCC1 -3.85%
CC(=O)/C(C)=N/O 3.95%
O=C(CCC(=O)OCc1cccc(C(=O)Oc2ccccc2)c1)Nc1cccc2ccccc12 -8.93%
OCc1n[nH]c(CO)n1 -15%
Nc1ccc(Nc2cc(O)c3ncccc3c2)cc1 -10.3%
COc1ccc(S(=O)(=O)N2CCN(C(=O)N(C)C)C2C)cc1 (stereo unspecified) -3.3%
CN(C)/C(CN1CCCCC1)=C1\N=C(c2ccccc2)OC1=O -3.09%
C=CCC[C@@H](Cc1ccc(F)cc1)C(=O)OC[C@H](Cc1c[nH]c2ccccc12)NC(=O)[C@@H](CC=C)CC(=O)N(CCO)Cc1ccccc1 -1.4%
Cn1c2ccc(F)cc2c2nnc(NN)nc21 -2.6%
CSCCC(NS(=O)(=O)c1ccc2c(c1)oc(=O)n2C)C(=O)NCc1ccccc1 (stereo unspecified) 2.62%
COC(=O)c1ccc(CSc2ccc3nnc(-c4ccccc4)n3n2)o1 11.8%
COc1ccc(C(C(=O)NC2CCCC2)N(CCCO)C(=O)Cn2nnc(-c3ccc(C)o3)n2)cc1 (stereo unspecified) -6.59%
Cc1ccc(OCc2nnc(NC(=O)OCC(C)C)s2)cc1 -17.8%
CCOc1cc(/C=N/Nc2cc(C)nc3ccc(C)cc23)ccc1O -6.47%
COc1ccc(C(=O)OCc2cc(=O)n3ccsc3n2)cc1F 0.907%
CCOc1ncccc1C(=O)NNC(=O)c1cccc(S(=O)(=O)Nc2ccccc2OC)c1 16.1%
COc1ccc(N2CCN(C(=O)CN3C(=O)COc4ccccc43)CC2)cc1 -0.881%
CCOC(=O)c1ccc2c(c1)nc(SCC(=O)NC(C)C)n2CC -9.46%
Cc1cc(C)nc(SC2CCCCC2NS(=O)(=O)c2ccc(Cl)cc2)n1 (stereo unspecified) -8.85%
CCC1(C)CC(=O)NC1=O (stereo unspecified) 3.35%
O=C(COc1ccc([N+](=O)[O-])cc1)Nc1cccc(C(=O)Nc2ccccc2C(=O)O)c1 -10.2%
N=c1ccn(CC(=O)NC(N)=O)c2ccccc12 -0.642%
Cc1ccc(S(=O)(=O)N2CCC(Oc3ccc(-n4cnnn4)cc3)CC2)cc1 -2.01%
COc1ccc(OCCCC(=O)Nc2cccc(S(=O)(=O)N3CCCCCC3)c2)cc1 4.7%
O=C(O)C1CCC(CNS(=O)(=O)c2ccc(Br)cc2)CC1 (stereo unspecified) 14%
O=C1CCC([N+](=O)[O-])C(c2ccccc2Br)N1 (stereo unspecified) 5.36%
COC(=O)c1sc(NC(=O)COC(=O)C2CCC2)c(C(=O)OC)c1C 28.3%
CCOC(=O)c1c(CNCc2ccccc2F)c2sc(C)cc2n1C -6.49%
COC(=O)N1CN(C(=O)OC)CN(C(=O)OC)C1 14.1%
CC1CCN(S(=O)(=O)c2ccc3[nH]c(=O)ccc3c2)CC1 6.46%
CCS(=O)(=O)c1ccc(-c2cccc(NC(=O)c3ccc(Br)o3)c2)nn1 -2.59%
Cc1ccc2c(Cl)c(C(=O)NCCCn3ccnc3)sc2c1 2.59%
CC(C)CCNC(=O)CCNS(=O)(=O)c1ccc(Cl)cc1 -4.21%
O=C(NCc1cccnc1)c1ccc(CS(=O)(=O)c2ccc(Br)cc2)o1 3.3%
CC(=O)c1c(N2CCOCC2)nc(=S)n(Cc2ccccc2)c1C 4.93%
O=C(Nc1ccc(OCC(=O)N2CCOCC2)cc1)c1cc(F)c(F)cc1Cl 5.38%
Cc1cc(C(=O)Nc2ccc(C)c(S(=O)(=O)N3CCOCC3)c2)c2ccccc2n1 23.5%
COc1ccc(CCNc2ncnc3c2nnn3Cc2ccccc2)cc1 4.06%
O=C1OCCN1C(=O)[C@H]1[C@H](c2ccc(F)cc2)C(c2ccccc2)=NN1c1ccc(Br)cc1 0.72%
Cc1ccc(NC(=O)N2CCSc3ccccc32)cc1 2.21%
Cc1cc(SCC(=O)NCCN2C(=O)CSC2=O)nc2ccccc12 8.83%
S=c1[nH]ccn1-c1ccc(Cl)cc1 -6.66%
CCCOc1cccc(C(=O)Nc2ccccc2C(=O)N2CCN(C)CC2)c1 -6.6%
COc1ccc2c(C)cc3nnnn3c2c1 -1.07%
CN(C)N(C)C(=O)C(O)(c1ccccc1)c1ccccc1 6.78%
COc1ccc2[nH]c(C)c(CCN(Cc3cccs3)C(=S)Nc3ccccc3OC)c2c1 6.34%
O=c1ccc2cc(S(=O)(=O)N3CCN(c4ccccc4)CC3)ccc2o1 -2.55%
O=S1(=O)N=C(N(CCO)/N=C/c2ccccc2F)c2ccccc21 -2.65%
O=C(CCc1nnc2ccc(NCCCN3CCCC3=O)nn12)NCc1ccccc1Cl -3.71%
CC(=O)N1CCN(c2ccccc2NC(=S)NC(=O)c2cc3ccccc3o2)CC1 -8.6%
COc1ccc(NS(=O)(=O)c2cc(NC(=O)COc3ccccc3F)ccc2OC)cc1 -21.5%
O=C(CSc1nnc(SCc2ccc(F)cc2)s1)Nc1ccc(C(=O)O)cc1 -1.18%
O=C(CS(=O)(=O)c1ccc(C(F)(F)F)cn1)NNC(=O)c1ccccc1 18.3%
O=C(CCc1ccc(S(=O)(=O)N2CCOCC2)cc1)Nc1ccc2ccccc2c1 -1.59%
N#CC1=C(N)N(c2ccc(F)cc2)C(=O)C1 32.7%
NC(=O)C1CCCN(CC(=O)N2CCN(c3ccccc3)CC2)C1 (stereo unspecified) -2.7%
CC[C@@]1(C(=O)OC)N[C@H](CN(C)C(C)=O)[C@@H]2C(=O)N(C)C(=O)[C@@H]21 -14.2%
COc1ccc(C(=O)N2CCCN(C)CC2)c(OC)c1 14.4%
COC(C)(C)[C@]12CC(O)(C(C)C)ON1[C@H]1CCCCC1N2O (stereo partly specified) -10.2%
O=C(c1ccc(Cl)cc1)N1N=C(c2ccccn2)CC1(O)C(F)(F)F (stereo unspecified) 22.7%
COc1ccc(Cl)cc1NC(=O)CCS(=O)(=O)c1ccc(Br)cc1 10.2%
COC(=O)c1ccccc1NC(=O)CSc1n[nH]c(-c2ccncc2)n1 -1.81%
CCCCNS(=O)(=O)c1ccc(S(=O)(=O)n2cnc3ccccc32)cc1 -2.93%
